# Assay outcomes from PubChem.
# HT1080 IDH1KD tx – qHTS for induction of synthetic lethality in tumor cells producing 2HG: qHTS for the HT-1080-IDH1KD cell line; HT-1080 IDH1 knockdown viability, ATP luminescence, 48 h; 360,000 compounds, 2% hits; Potency, µM (doses to about 46.1 µM), actives largely listed as cytotoxic
#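 Using the IDH1-knockdown HT-1080 line run in the same batch and compound series as the NT line, viability after 48 h at 37 °C was determined by CellTiter-Glo luminescence and expressed as % activity.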
# HT1080NT lethal – qHTS for induction of synthetic lethality in tumor cells producing 2HG: qHTS for the HT-1080-NT fibrosarcoma cell line. HT-1080-NT fibrosarcoma viability, CellTiter-Glo ATP luminescence, 48 h. Potency, µM (titrated, usually from 46.1 µM), hits mostly cytotoxic. 360,000 compounds, 1.6% hits;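 further: NT is the 2HG producing partner of a matched IDH1 knockdown line; nearly all actives have a fitted effect of over 55% in size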
#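 Compounds were tested in concentration-response format on HT-1080-NT cells for 48 hours at 37 degrees C. Cell viability came from CellTiter-Glo luminescence; curves were classified by r2, response magnitude and activity.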
# DT40 TDP1 no CPT – qHTS for Inhibitors of human tyrosyl-DNA phosphodiesterase 1 (TDP1): qHTS in cells in absence of CPT; DT40 Tdp1-/- hTDP1 cells, no CPT, ATP luminescence, 48 h; Potency, µM (top dose mostly 46.2 µM), actives largely listed as inhibitors; 420,000 compounds, 15% hits; AID 686978, 2013; further: nearly all actives have a fitted effect of over 55% in size
#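 Camptothecin absent (DMSO only). Human TDP1-complemented DT40 knockout cells, 400 cells/well, 37 °C for minimum 48 hr; ATP measured via CellTiter-Glo, 30 min dark incubation, luminescence.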
# KB-V1 MDR tox – qHTS assay for MDR1-selective chemotherapeutics: Primary screen using the drug-selected MDR subline cells KB-V1; AID 1347076, 2019; Potency, µM (doses to about 46.1 µM), actives largely listed as cytotoxic; 400,000 compounds, 3.4% hits; KB-V1 MDR cells viability, CellTiter-Glo, 72 h; further: nearly all actives have a fitted effect of over 60% in size
#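 Compound-treated KB-V1 multidrug-resistant cells, 72 h, 37 degrees C; viability by CellTiter-Glo. Fitted qHTS curves give the values.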
# KB-3-1 cytotox – qHTS assay for MDR1-selective chemotherapeutics: Primary screen using the parental adenocarcinoma cell KB-3-1; KB-3-1 viability, CellTiter-Glo ATP luminescence, 72 h; AID 1347075, 2019; 400,000 compounds, 1.4% hits; Potency, µM (titrated, usually from 46.1 µM), hits mostly cytotoxic; further: nearly all actives have a fitted effect of over 60% in size
#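 KB-3-1 parental drug-naive adenocarcinoma cells in DMEM/10% FBS, incubated 72 h at 37 C with pin-transferred compounds across a concentration series. Viability by CellTiter-Glo luminescence; concentration-response curves fitted after normalization.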
# TDP1 cell CPT – qHTS for Inhibitors of human tyrosyl-DNA phosphodiesterase 1 (TDP1): qHTS in cells in presence of CPT | 420,000 compounds, 12% hits | chicken DT40 Tdp1-/-;hTDP1 cells + 20 nM CPT, ATP luminescence, 48 h | AID 686979, 2013 | Potency, µM (highest dose often 46.2 µM), most hits filed as inhibitors; further: nearly all actives have a fitted effect of over 55% in size
#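 Cell growth measured by CellTiter-Glo luminescence after a minimum 48 h, 37 C compound exposure with 20 nM CPT in Tdp1-knockout DT40 cells stably expressing hTDP1, seeded 400/well; qHTS titration format.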
# A number is an active result; - = inactive; ? = inconclusive; . = not tested or not shown; [ ] = another dose, or the depositor's remark. Rows were chosen to be rich in hits. Some 19% of all compounds tested hit in one or more screens of this group. The call rests on the fitted dose curve; in most records, active means well fitted curve in the direction sought with a large enough effect; inconclusive means small, poorly fitted or top-dose-only effect, or another doubt; inactive means no such curve, though single readings can be large; an effect the other way counts as inactive or inconclusive.
SMILES,HT1080 IDH1KD tx,HT1080NT lethal,DT40 TDP1 no CPT,KB-V1 MDR tox,KB-3-1 cytotox,TDP1 cell CPT
Brc1cc(Br)c2ncnc(N3CCCCC3)c2c1,?,9.2µM,13µM,?,8.2µM,20.6µM
CCOC(=O)C[C@H]1c2ccccc2S(=O)(=O)N1c1ccccc1,-,-,?,-,-,?
O=C(C[n+]1cccc(Cl)c1)c1ccc(O)c(O)c1,.,.,-,-,?,-
CNc1ccc(/C=C(\C#N)C(=O)Nc2ccccn2)cc1[N+](=O)[O-],-,-,-,-,-,-
O=C(Nc1nccs1)c1ccc(Br)c(S(=O)(=O)N2CCOCC2)c1,-,-,?,-,-,-
COc1ccc(C2CC(c3ccc4ccccc4c3)=NN2C(=O)CNC2CCCCC2)cc1 (configuration not stated),?,23µM,13µM,?,-,15µM
CC(=O)N1CCOc2ccc(S(=O)(=O)N3CCN(c4cc(C)ccc4C)CC3)cc21,-,-,-,-,-,-
CCN(C(=O)COC(=O)Cn1c(=O)oc2ccccc21)c1c(N)n(Cc2ccccc2)c(=O)[nH]c1=O,-,-,-,-,-,-
CN1CCN(C(c2ccccc2)c2sc3nc(-c4ccco4)nn3c2O)CC1 (configuration not stated),.,.,-,.,.,-
C=C(C1=CCN(S(=O)C(C)(C)C)[C@H]1CCO)c1ccccc1 (some centres not stated),-,-,?,-,?,13µM
COc1ccc(N(Cc2cccs2)C(=O)c2ccc(OCC(C)C)cc2)cc1,.,.,20.6µM,.,.,?
O=[N+]([O-])c1cc(N=Nc2ccc3ccccc3c2)ccc1O,-,-,?,-,-,18.4µM
COc1ccc(CC(=O)NCCS(=O)(=O)N2CCN(c3ccc(F)cc3)CC2)cc1OC,-,-,?,-,-,?
O=C1/C(=C\c2cccnc2)Sc2ccccc21,?,?,20.6µM,-,-,?
COc1cc(CNc2ccc(N3CCN(C(C)=O)CC3)cc2)ccc1OCc1ccc(F)cc1,?,23µM,16µM,-,-,?
Cc1cccc(OCC(=O)Nc2ccc(Cl)c(-c3nc4ncccc4o3)c2)c1C,.,.,16µM,-,-,18µM
Cc1cc(C)cc(Oc2ccc(NC(=O)C3CC=CCC3C(=O)O)cc2)c1 (configuration not stated),-,-,3.66µM,-,-,-
CCSC1(SCC)N=C(N)C2(C#N)C(c3ccc(OC)c(OC)c3OC)C12C#N (configuration not stated),?,?,8.2µM,?,?,6.5µM
COc1ccc(CCNc2ncnc3sc(C(=O)N4CCCCC4)c(C)c23)cc1OC,.,.,18µM,.,.,-[9.04 µM]
Cc1ccc(S(=O)(=O)N(C)CCCC(=O)NCc2ccc3c(c2)OCO3)cc1,-,-,23µM,-,-,-
CC(C)(C)OC(=O)NCCc1nnc(SCc2c(Cl)cccc2Cl)o1,-,-,-,-,-,-
CCOC(=O)C(=CNc1ccc(S(N)(=O)=O)cc1)C(=O)OCC,-,-,-,-,-,-
CSc1ncc(C(=O)Nc2ccccc2Cl)c(C)n1,-,-,-,-,-,-
COc1ccc(F)cc1S(=O)(=O)NCCCn1ccnc1,-,-,-,-,-,-
O=c1oc2ccccc2c(N2CCN(c3ccccc3F)CC2)c1CN1CCCC1,.,.,?,-,-,?
CCc1ccc(C(O)c2ncc(-c3ccccc3C(F)(F)F)[nH]2)cc1 (configuration not stated),-,-,?,?,-,29µM
O=C(CCNC(=O)N1CC(=O)Nc2ccccc21)Nc1ccc(F)c(Cl)c1,-,-,-,-,?,-
Cc1nn(-c2nnc(NCc3ccccc3)nn2)c(C)c1Br,-,-,-,20.6µM,8.2µM,?
